# Sampled rows, rich in hits. Any-hit rate of the full collection: about 2.7%.
# CHT inh – inhibits the human high affinity choline transporter | B-score at 10 µM | actives 0.86% (n = 310,000) | AID 488975 | Q9GZV3 | CHT-expressing cells, membrane potential dye, choline response; stronger effect = lower value;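 active = B-score over 3 SD under the library average, and starting fluorescence ratio not unusually high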;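 also: choline stimulus applied at its EC90 after an EC20 pre-addition; B-score computed on integrated fluorescence ratio after choline addition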
# IDE inh – inhibits human insulin-degrading enzyme in HEK cells; P14735; FAbetaB cleavage, fluorescence polarization; inhibition, % at 5.59 µM; actives 0.41% (n = 320,000);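 active = percent inhibition above the average of all tested compounds plus 3 SD, set per screening campaign, cut at about 16% in these data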;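 also: IDE supplied by intact live HEK cells; FP after avidin binding of uncleaved biotin substrate so inhibition keeps polarization high; 0% = DMSO wells and 100% = 60 µM reference IDE inhibitor Ii1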
# Target sequence (P14735 whole entry, looked up): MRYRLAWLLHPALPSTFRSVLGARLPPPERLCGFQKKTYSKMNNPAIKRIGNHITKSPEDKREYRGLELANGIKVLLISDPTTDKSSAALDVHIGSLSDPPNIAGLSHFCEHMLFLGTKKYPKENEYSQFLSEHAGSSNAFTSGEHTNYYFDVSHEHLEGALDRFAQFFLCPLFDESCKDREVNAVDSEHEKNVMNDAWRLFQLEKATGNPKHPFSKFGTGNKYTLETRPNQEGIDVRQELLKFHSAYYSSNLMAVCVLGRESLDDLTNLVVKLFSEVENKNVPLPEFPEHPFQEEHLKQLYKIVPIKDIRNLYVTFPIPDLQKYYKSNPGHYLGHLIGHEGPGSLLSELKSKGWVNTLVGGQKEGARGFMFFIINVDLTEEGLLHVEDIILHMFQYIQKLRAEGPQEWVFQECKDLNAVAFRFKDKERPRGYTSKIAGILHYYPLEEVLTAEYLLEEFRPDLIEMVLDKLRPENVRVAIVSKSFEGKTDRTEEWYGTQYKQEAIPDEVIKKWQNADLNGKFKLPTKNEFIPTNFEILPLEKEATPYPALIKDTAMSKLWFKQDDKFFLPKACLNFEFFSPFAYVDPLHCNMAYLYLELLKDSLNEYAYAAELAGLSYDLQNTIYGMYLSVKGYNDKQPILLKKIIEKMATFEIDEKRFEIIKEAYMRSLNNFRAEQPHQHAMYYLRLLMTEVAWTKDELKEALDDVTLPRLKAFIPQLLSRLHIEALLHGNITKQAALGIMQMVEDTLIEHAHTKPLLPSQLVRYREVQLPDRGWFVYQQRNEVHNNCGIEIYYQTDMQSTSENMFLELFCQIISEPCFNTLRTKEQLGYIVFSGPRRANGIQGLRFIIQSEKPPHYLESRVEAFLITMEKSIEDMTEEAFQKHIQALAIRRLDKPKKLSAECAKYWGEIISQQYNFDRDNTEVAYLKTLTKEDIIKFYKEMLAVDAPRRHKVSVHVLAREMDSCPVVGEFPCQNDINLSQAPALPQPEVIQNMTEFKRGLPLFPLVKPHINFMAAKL
# IDE act – boosts human insulin-degrading enzyme activity in HEK cells. P14735. FAbeta-B cleavage, fluorescence polarization; 0% vehicle, 100% cell-free pure enzyme wells. activation, % at 5.96 µM. actives 0.073% (n = 340,000). AID 493087;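 active = activation above the mean of all tested compounds plus 3 SD, set per screening campaign, cut at about 17% in these data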
# ANO1 activ – activators or potentiators of mouse TMEM16A chloride channel. AID 623877. actives 0.3% (n = 340,000). B-score at 10 µM. HEK293 TMEM16A/YFP-H148Q/I152L, iodide quench fluorescence; stronger effect = lower value. Q8BHY3;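 active = fluorescence-ratio B-score plate-corrected deviation score at least 3 library SD below zero, with starting fluorescence score within 5 deviations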;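 also: channel opened by trigger with iodide after compound preincubation; score built on the fluorescence ratio of max minus min over baseline; more negative score means more quench and so TMEM16A activation or potentiation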
# CHT allo act – allosteric activators of human choline transporter CHT. actives 0.49% (n = 310,000). Q9GZV3. B-score at 10 µM. CHT-expressing cells, membrane potential dye, choline EC20; stronger effect = higher value; LV-AA mutant CHT in HEK293 cells;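 active = initial fluorescence not abnormally high and integrated response B-score, plate-corrected, over 3 SD above library mean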
# ANO1 block – mouse TMEM16A channel inhibition, primary screen | Q8BHY3 | HEK293 TMEM16A/YFP iodide influx fluorescence, ionomycin | normalized B-score (activity score, 25-100; higher = stronger inhibition) at 10 µM | actives 1.2% (n = 310,000) | AID 588511;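 active = ratio plate-corrected score three or more library SD toward inhibition, starting fluorescence score within five deviations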;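 also: score derived from kinetic fluorescence span divided by baseline fluorescence per well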
# CHT block conf – confirmation of human choline transporter CHT inhibitors; actives 70% (n = 2,400); shares compounds with CHT inh; CHT-expressing cells, choline membrane potential dye; LV-to-AA substituted CHT, HEK293 cells; CHT activity remaining % of control (stronger effect = lower value), % at 10 µM;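 active = choline transporter activity left, mean of duplicates at 10 µM, below buffer-only control mean minus 3 SD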;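 also: depolarization triggered by choline at its EC90 following an EC20 pre-addition; 0% = hemicholinium-3 full block and 100% = buffer-only control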
# HEK293 CHT ctr – activity in parental HEK293 cells lacking CHT; shares compounds with CHT inh; membrane potential dye, choline response; active = decrease or increase beyond buffer ±3SD; membrane potential ratio readout (active if shifted either direction beyond buffer ±3SD; no single direction) at 10 µM; actives 4% (n = 2,400); AID 493222;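 also: parental cells lack the transporter so any hit is non-specific; ratio is peak minus trough fluorescence over baseline after EC90 choline challenge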
# TMEM16A reconf – TMEM16A (mouse) chloride channel inhibition, re-confirmation | actives 39% (n = 2,300) | inhibition, % at 10 µM | HEK293 TMEM16A/YFP-H148Q, iodide quench fluorescence; ionomycin added to raise cell calcium | shares compounds with ANO1 block | AID 652189;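 active = mean duplicate percent inhibition, scaled so buffer wells are 0 and the reference blocker 100, over three buffer SD above buffer mean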
# HEK293 Ca mobil – calcium mobilization counter-screen hit for TMEM16A inhibitor series | shares compounds with ANO1 block | TMEM16A/YFP HEK293, Fluo4 calcium mobilization | calcium response (% of ionomycin), % at 10 µM | actives 2% (n = 2,300) | AID 652231;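 active = duplicate-averaged calcium signal over 20% of the ionomycin maximum, relative to buffer baseline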;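 also: each well's signal is peak minus trough fluorescence divided by its pre-addition baseline; 0% = buffer wells and 100% = ionomycin wells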
# YFP-HEK293 quench – counter-screen for TMEM16A inhibitors: effect in parental YFP-HEK293 cells; shares compounds with ANO1 block; YFP ratio F(max-min)/F0 at 10 µM; 2,300 tested, under 10 active; AID 652233; iodide YFP quench, ionomycin;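 active = yellow fluorescent protein signal ratio exceeding the buffer control mean by over 5 SD of those controls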;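 also: ratio is mean of duplicate wells from kinetic YFP trace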
# ClC-1 inh – blocks the rat ClC-1 voltage-dependent chloride channel. 2,300 tested, under 10 active. ratio percent, % at 10 µM. AID 652236. shares compounds with ANO1 block. CHO ClC-1-YFP, iodide influx fluorescence quench; iodide control reads 0, buffer control 100;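 active = duplicate-mean ratio percent above the mean of iodide-only control wells, which defines zero, plus 5 of their SD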;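 also: higher percent means stronger block of ClC-1 iodide influx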
# An asterisk follows results filed as active; i = inactive; nt = no result shown.
SMILES,CHT inh,IDE inh,IDE act,ANO1 activ,CHT allo act,ANO1 block,CHT block conf,HEK293 CHT ctr,TMEM16A reconf,HEK293 Ca mobil,YFP-HEK293 quench,ClC-1 inh
N=C(N)SCc1nc2ccccn2c1Br,i,7,1,i,i,i,nt,nt,nt,nt,nt,nt
COCCN(C(=O)c1oc2ccccc2c1COC)c1c(N)n(CC(C)C)c(=O)[nH]c1=O,nt,-2,1,i,nt,nt,nt,nt,nt,nt,nt,nt
Cc1csc(C(C#N)C(=O)c2cc3ccccc3o2)n1 (centres undefined),-5.3*,4,2,i,i,25*,61%*,i,30%*,i,-1.1,-26
CCCCCc1cc(=O)oc2c(C(CCN3CCCC3)c3ccc(N(C)C)cc3)c(OC)cc(OC)c12 (centres undefined),-6.3*,-8,5,i,i,i,i,i,nt,nt,nt,nt
C=CCn1c(NC(=O)c2ccccc2Cl)c(C#N)c2nc3ccccc3nc21,-5.8*,10,-5,i,i,100*,i,i,54%*,i,-0.88,-26
O=S(=O)(NCCNc1ncc(C(F)(F)F)cc1Cl)C(F)(F)F,-9.6*,-3,3,i,i,100*,42%*,i,35%*,i,-1.1,-13
CCOC(=O)CC1CCCCN1C(=O)c1cc(COc2cccc3cnccc23)on1 (centres undefined),-5.4*,2,-4,i,i,25*,69%*,i,46%*,i,-1.1,-18
N#Cc1ccc(OCC(O)CN2CCN(CC(O)COc3ccc(C#N)cc3)CC2)cc1 (centres undefined),i,3,4,i,i,i,nt,nt,nt,nt,nt,nt
Cc1cc(C)c(S(=O)(=O)/N=C2\C=C(Nc3ccc(C(=O)O)cc3)C(=O)c3ccccc32)c(C)c1,-5.6*,0,2,i,i,25*,25%*,i,26%*,i,-1.2,-30
Cc1cc(NC(=O)CN(C)S(=O)(=O)c2cnc[nH]2)ccc1Br,i,3,7,i,i,i,nt,nt,nt,nt,nt,nt
O=C(c1ccco1)N1CCN(C(=O)C(c2ccccc2)c2ccccc2)CC1,i,4,-1,i,i,i,nt,nt,nt,nt,nt,nt
CCc1nnc(NC(=O)CSc2nnc(-c3ccccc3OC)n2-c2ccccc2)s1,-5.5*,8,6,i,i,25*,41%*,i,i,i,-1.1,-10
O=C(OCC(=O)N1CCN(c2ccc(F)cc2)CC1)c1cnc2ccccc2n1,nt,4,-2,i,nt,nt,nt,nt,nt,nt,nt,nt
O=S(=O)(Nc1nc(-c2ccccc2)cs1)c1cccc(C(F)(F)F)c1,-7.7*,2,5,i,i,100*,51%*,i,25%*,i,-1,-20
CCc1cc([N+](=O)[O-])cc(CC)c1N,-5.9*,2,4,i,i,i,40%*,i,nt,nt,nt,nt
CCCCSc1nc(C)cc(C)c1S(=O)(=O)c1ccccc1C,-7.6*,1,-4,i,i,100*,i,i,22%*,i,-1,-8
CCC(=NC(C)c1ccccc1)c1c(O)n(C)c(=O)n(C)c1=O (centres undefined),-7.5*,1,3,i,i,100*,51%*,i,22%*,i,-0.93,-24
Cc1ccccc1C(=O)NNC(=S)NC(=O)COc1ccccc1,-8*,2,-4,i,i,25*,33%*,i,34%*,80%*,-1,0
COC(=O)c1cccc(N(CC(=O)NC2CCCC2)C(=O)CCC(=O)Nc2cc(C)on2)c1,i,0,-2,i,i,i,nt,nt,nt,nt,nt,nt
N#CCN1CCN(CCC(=O)Nc2ccc(OCc3ccccc3)cc2)CC1,i,3,6,i,i,i,i,i,nt,nt,nt,nt
CCCOc1ccc(C(CC(=O)O)NC(=O)c2sc3ccccc3c2Cl)cc1 (centres undefined),-6.8*,6,6,i,i,i,25%*,i,nt,nt,nt,nt
CC1=NN(C(=O)c2ccc(Br)cc2)C(O)(C(F)(F)OC(F)(F)F)C1 (centres undefined),-5.1*,-10,5,i,i,100*,44%*,i,29%*,i,-0.97,-21
CN1CCCC1CCNc1ccc2sc3ccccc3c(=O)c2c1 (centres undefined),i,4,1,i,i,i,nt,nt,i,i,-0.73,6
COCCNC(=O)c1cc(-c2ccccc2OC)on1,-7.4*,2,5,i,i,i,i,i,nt,nt,nt,nt
N#CC(C#N)=C1C=C2C=C(N3CCCCC3)CCC2CC1 (centres undefined),i,-30,nt,nt,i,i,nt,nt,nt,nt,nt,nt
CSc1cccc(CNC(=O)C2CCC(=O)N(CC3CCCCC3)C2)c1 (centres undefined),i,-5,-4,i,i,i,nt,nt,nt,nt,nt,nt
CCOC(=O)c1c(CN2CCCCC2)n(C)c2cc(Br)c(OC)cc12,i,-1,5,i,i,i,nt,nt,nt,nt,nt,nt
NS(=O)(=O)c1ccc(NC(=O)Nc2ccccc2)cc1,i,-2,3,i,i,i,nt,nt,nt,nt,nt,nt
O=S(=O)(Nc1nc2ccccc2s1)c1ccc(Br)s1,-7.1*,4,1,i,i,100*,69%*,i,24%*,i,-0.9,-4
O=C(NNC1=C(C(=O)C(F)(F)F)CCC1)c1ccc(Cl)cc1,-5.1*,1,-3,i,i,25*,40%*,i,24%*,i,-0.88,-12
